# Test results: publication PMC8384837, “Expanding the binding specificity for RNA recognition by a PUF domain”
# Columns and labels:
# Assay in all cases: yeast three-hybrid, YBZ-1, SC-Leu-His + 0.5 mM 3-AT, 4 days
# Settings in all cases: tags: N-Gal4 AD-HA kept; label: inside an RPR1-promoter hybrid RNA with tandem MS2 sites; ssRNA
# [1] = target: PUM1 PUF domain R5-RYG (Homo sapiens, UniProt Q14671 828-1176, C1007R;R1008Y;Q1011G)
# Procedure, shortened: (§1)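 The interaction score is the log change in how often each variant appears, from input to selection. Frequencies came from PCR-amplified, Illumina-sequenced repeat regions of Pumilio-1 PUF domain libraries grown in strain YBZ-1 (LexA–MS2 coat fusion, HIS3 reporter) alongside matching RNA elements. Input plates were SC-Leu and selection plates were SC-Leu-His + 0.5 mM 3-AT, each for four days, and the log2 calculation used a pseudocount of 1 where a variant was absent.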
# [2] = target: PUM1 PUF domain R4-FGC (Homo sapiens, UniProt Q14671 828-1176, N971F;H972G;Q975C)
# Procedure, shortened: as §1
# [3] = target: PUM1 PUF domain R3-FFL (Homo sapiens, UniProt Q14671 828-1176, C935F;R936F;Q939L)
# Procedure, shortened: as §1
# [4] = target: PUM1 PUF domain R5-QKA (Homo sapiens, UniProt Q14671 828-1176, C1007Q;R1008K;Q1011A)
# Procedure, shortened: as §1
# [5] = target: PUM1 PUF domain R5-KRF (Homo sapiens, UniProt Q14671 828-1176, C1007K;Q1011F)
# Procedure, shortened: as §1
# [6] = target: PUM1 PUF domain R5-KGT (Homo sapiens, UniProt Q14671 828-1176, C1007K;R1008G;Q1011T)
# Procedure, shortened: as §1
# [7] = target: PUM1 PUF domain R5-GYL (Homo sapiens, UniProt Q14671 828-1176, C1007G;R1008Y;Q1011L)
# Procedure, shortened: as §1
# [8] = target: PUM1 PUF domain R5-WHR (Homo sapiens, UniProt Q14671 828-1176, C1007W;R1008H;Q1011R)
# Procedure, shortened: as §1
# [9] = target: PUM1 PUF domain R3-RAC (Homo sapiens, UniProt Q14671 828-1176, C935R;R936A;Q939C)
# Procedure, shortened: as §1
# [10] = target: PUM1 PUF domain R3-RCR (Homo sapiens, UniProt Q14671 828-1176, C935R;R936C;Q939R)
# Procedure, shortened: as §1
sequence,measurement,setting,value
GGCUAGAACUAGUGGAUCCCCCGGCGCCCGGCGGCUCGAGCCCGGGUAAGUGUAAAUAGUCUGCAUGCCGCCGGGCGCCAUGCCUGCAGGUCGACUCUAGAAAACAUG,binding signal,[1],2.94 log2 enrichment (interaction score)
same,binding signal,[2],1 log2 enrichment (interaction score)
same,binding signal,[3],3.27 log2 enrichment (interaction score)
GGCUAGAACUAGUGGAUCCCCCGGCGCCCGGCGGCUCGAGCCCGGGUAAGUGUAUAUAGUCUGCAUGCCGCCGGGCGCCAUGCCUGCAGGUCGACUCUAGAAAACAUG,binding signal,[2],3.05 log2 enrichment (interaction score)
GGCUAGAACUAGUGGAUCCCCCGGCGCCCGGCGGCUCGAGCCCGGGUAAGUGUCAAUAGUCUGCAUGCCGCCGGGCGCCAUGCCUGCAGGUCGACUCUAGAAAACAUG,binding signal,[4],2.79 log2 enrichment (interaction score)
same,binding signal,[5],2.59 log2 enrichment (interaction score)
same,binding signal,[1],5.09 log2 enrichment (interaction score)
same,binding signal,[6],2.31 log2 enrichment (interaction score)
same,binding signal,[7],0.48 log2 enrichment (interaction score)
same,binding signal,[8],3.55 log2 enrichment (interaction score)
GGCUAGAACUAGUGGAUCCCCCGGCGCCCGGCGGCUCGAGCCCGGGUAAGUGUACAUAGUCUGCAUGCCGCCGGGCGCCAUGCCUGCAGGUCGACUCUAGAAAACAUG,binding signal,[2],0.93 log2 enrichment (interaction score)
GGCUAGAACUAGUGGAUCCCCCGGCGCCCGGCGGCUCGAGCCCGGGUAAGUGUUAAUAGUCUGCAUGCCGCCGGGCGCCAUGCCUGCAGGUCGACUCUAGAAAACAUG,binding signal,[6],2.93 log2 enrichment (interaction score)
same,binding signal,[7],7.41 log2 enrichment (interaction score)
same,binding signal,[8],4.76 log2 enrichment (interaction score)
GGCUAGAACUAGUGGAUCCCCCGGCGCCCGGCGGCUCGAGCCCGGGUAAGUGUAAUUAGUCUGCAUGCCGCCGGGCGCCAUGCCUGCAGGUCGACUCUAGAAAACAUG,binding signal,[9],4.24 log2 enrichment (interaction score)
same,binding signal,[10],2.77 log2 enrichment (interaction score)
